# Assay results published in the supplement of paper PMC10849652.
# Of roughly 8,800 targets only a part is listed; those with a hit were picked by preference. About 0.5% of all pairs of compound and target were hits. Values without a mark were called inactive.
# Assays:
# Assay in all cases: log2 fold change, soluble protein after heating vs DMSO (PISA); higher = thermal stabilisation; K562 lysate, 10 uM; active = over 0.2 and 3.5 SD of the protein, either way, in both replicates (recomputed)
# lapatinib = compound: CS(=O)(=O)CCNCc1ccc(-c2ccc3ncnc(Nc4ccc(OCc5cccc(F)c5)c(Cl)c4)c3c2)o1 [lapatinib]
# Summary of the method: (§1)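 K562 pellets were dounce-homogenised in PBS pH 7.4 with 1 mM MgCl2, and the crude extract at 1 mg/mL protein was treated with 10 μM compound for 30 min. Aliquots were heated for 3 min across 48°C-58°C, pooled, and brought to 0.5% NP-40 at 4°C; soluble protein was the supernatant after 21,000xg for 90 min. Soluble protein was quantified by TMTpro 16plex LC-MS/MS with channel sums equalised, and reported as log2 fold change in thermal stability against DMSO controls, with values from duplicates.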
# pictilisib = compound: CS(=O)(=O)N1CCN(Cc2cc3nc(-c4cccc5[nH]ncc45)nc(N4CCOCC4)c3s2)CC1 [pictilisib]
# Summary of the method: as §1
# crizotinib = compound: C[C@@H](Oc1cc(-c2cnn(C3CCNCC3)c2)cnc1N)c1c(Cl)ccc(F)c1Cl [crizotinib]
# Summary of the method: as §1
# [1] = compound: C[C@H](C1=CC=C(C=C1)C(=O)NC2=C3C=CNC3=NC=C2)N
# Summary of the method: as §1
# duvelisib = compound: C[C@H](Nc1ncnc2nc[nH]c12)c1cc2cccc(Cl)c2c(=O)n1-c1ccccc1 [duvelisib]
# Summary of the method: as §1
# gandotinib = compound: Cc1cc(Nc2cc(CN3CCOCC3)c3nc(C)c(Cc4ccc(Cl)cc4F)n3n2)n[nH]1 [gandotinib]
# Summary of the method: as §1
# tozasertib = compound: Cc1cc(Nc2cc(N3CCN(C)CC3)nc(Sc3ccc(NC(=O)C4CC4)cc3)n2)n[nH]1 [tozasertib]
# Summary of the method: as §1
# doramapimod = compound: Cc1ccc(-n2nc(C(C)(C)C)cc2NC(=O)Nc2ccc(OCCN3CCOCC3)c3ccccc23)cc1 [doramapimod]
# Summary of the method: as §1
# bafetinib = compound: Cc1ccc(NC(=O)c2ccc(CN3CC[C@H](N(C)C)C3)c(C(F)(F)F)c2)cc1Nc1nccc(-c2cncnc2)n1 [bafetinib]
# Summary of the method: as §1
# [2] = compound: Cc1cccc(CC(=O)N2CCc3c2ccc(-c2cn(C)c4ncnc(N)c24)c3F)n1
# Summary of the method: as §1
# nilotinib = compound: Cc1cn(-c2cc(NC(=O)c3ccc(C)c(Nc4nccc(-c5cccnc5)n4)c3)cc(C(F)(F)F)c2)cn1 [nilotinib]
# Summary of the method: as §1
# [3] = compound: Cc1nc(Nc2n[nH]c3c2CN(C(=O)N[C@H](CN(C)C)c2ccccc2)C3(C)C)c2sccc2n1
# Summary of the method: as §1
# dasatinib = compound: Cc1nc(Nc2ncc(C(=O)Nc3c(C)cccc3Cl)s2)cc(N2CCN(CCO)CC2)n1 [dasatinib]
# Summary of the method: as §1
# [4] = compound: Cc1ncc(-c2ccnc(Nc3ccc(S(C)(=O)=O)cc3)n2)n1C(C)C
# Summary of the method: as §1
# [5] = compound: Cn1cc(-c2ccc3c(c2)CCN3C(=O)Cc2cccc(C(F)(F)F)c2)c2c(N)ncnc21
# Summary of the method: as §1
# quisinostat = compound: Cn1cc(CNCC2CCN(c3ncc(C(=O)NO)cn3)CC2)c2ccccc21 [quisinostat]
# Summary of the method: as §1
# tipifarnib = compound: Cn1cncc1[C@@](N)(c1ccc(Cl)cc1)c1ccc2c(c1)c(-c1cccc(Cl)c1)cc(=O)n2C [tipifarnib]
# Summary of the method: as §1
# [6] = compound: NC(=O)Nc1cc(-c2cccc(F)c2)sc1C(=O)N[C@H]1CCCNC1
# Summary of the method: as §1
# [7] = compound: NC(=O)c1cnc(N[C@@H]2CCCC[C@@H]2N)nc1Nc1cccc(-n2nccn2)c1
# Summary of the method: as §1
# [8] = compound: NC1(c2ccc(-c3nc4ccn5c(=O)[nH]nc5c4cc3-c3ccccc3)cc2)CCC1
# Summary of the method: as §1
# Chain of UniProt Q86UK7 (Q86UK7 whole entry, looked up): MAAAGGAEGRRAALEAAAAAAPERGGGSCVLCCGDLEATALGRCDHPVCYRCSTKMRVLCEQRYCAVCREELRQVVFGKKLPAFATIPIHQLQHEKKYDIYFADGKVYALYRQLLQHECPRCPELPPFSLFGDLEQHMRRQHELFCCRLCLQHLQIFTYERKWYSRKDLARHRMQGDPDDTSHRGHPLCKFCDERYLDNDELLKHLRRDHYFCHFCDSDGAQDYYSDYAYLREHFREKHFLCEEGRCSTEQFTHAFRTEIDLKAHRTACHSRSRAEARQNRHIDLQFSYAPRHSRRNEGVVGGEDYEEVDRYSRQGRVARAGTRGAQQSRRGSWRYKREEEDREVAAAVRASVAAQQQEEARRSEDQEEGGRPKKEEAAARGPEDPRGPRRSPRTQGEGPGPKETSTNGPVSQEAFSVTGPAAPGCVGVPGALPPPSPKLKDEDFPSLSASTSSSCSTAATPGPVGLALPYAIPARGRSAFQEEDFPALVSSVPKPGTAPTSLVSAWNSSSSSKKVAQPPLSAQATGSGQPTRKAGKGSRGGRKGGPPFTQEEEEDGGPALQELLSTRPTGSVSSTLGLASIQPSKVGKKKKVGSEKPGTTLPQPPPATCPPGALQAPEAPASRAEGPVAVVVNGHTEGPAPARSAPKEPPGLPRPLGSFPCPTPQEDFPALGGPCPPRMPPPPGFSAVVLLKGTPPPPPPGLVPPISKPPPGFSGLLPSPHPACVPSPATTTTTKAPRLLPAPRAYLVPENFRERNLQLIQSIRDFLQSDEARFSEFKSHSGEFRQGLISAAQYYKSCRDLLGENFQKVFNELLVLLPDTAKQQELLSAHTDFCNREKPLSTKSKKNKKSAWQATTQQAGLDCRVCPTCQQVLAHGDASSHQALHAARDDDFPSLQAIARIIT
# Chain of UniProt P22695 (P22695 whole entry, looked up): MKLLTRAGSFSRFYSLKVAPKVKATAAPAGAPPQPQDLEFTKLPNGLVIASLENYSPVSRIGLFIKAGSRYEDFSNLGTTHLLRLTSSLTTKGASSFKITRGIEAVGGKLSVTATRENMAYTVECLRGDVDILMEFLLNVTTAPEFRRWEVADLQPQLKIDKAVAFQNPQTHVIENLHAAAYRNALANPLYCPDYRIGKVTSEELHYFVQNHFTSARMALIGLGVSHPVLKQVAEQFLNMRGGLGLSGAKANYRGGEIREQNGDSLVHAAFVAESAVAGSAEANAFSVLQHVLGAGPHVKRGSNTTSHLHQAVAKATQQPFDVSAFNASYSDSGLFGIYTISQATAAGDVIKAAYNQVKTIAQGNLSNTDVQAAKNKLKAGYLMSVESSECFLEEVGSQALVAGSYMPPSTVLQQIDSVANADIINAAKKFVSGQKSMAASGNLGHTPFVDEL
# Chain of UniProt Q709C8 (Q709C8 whole entry, looked up): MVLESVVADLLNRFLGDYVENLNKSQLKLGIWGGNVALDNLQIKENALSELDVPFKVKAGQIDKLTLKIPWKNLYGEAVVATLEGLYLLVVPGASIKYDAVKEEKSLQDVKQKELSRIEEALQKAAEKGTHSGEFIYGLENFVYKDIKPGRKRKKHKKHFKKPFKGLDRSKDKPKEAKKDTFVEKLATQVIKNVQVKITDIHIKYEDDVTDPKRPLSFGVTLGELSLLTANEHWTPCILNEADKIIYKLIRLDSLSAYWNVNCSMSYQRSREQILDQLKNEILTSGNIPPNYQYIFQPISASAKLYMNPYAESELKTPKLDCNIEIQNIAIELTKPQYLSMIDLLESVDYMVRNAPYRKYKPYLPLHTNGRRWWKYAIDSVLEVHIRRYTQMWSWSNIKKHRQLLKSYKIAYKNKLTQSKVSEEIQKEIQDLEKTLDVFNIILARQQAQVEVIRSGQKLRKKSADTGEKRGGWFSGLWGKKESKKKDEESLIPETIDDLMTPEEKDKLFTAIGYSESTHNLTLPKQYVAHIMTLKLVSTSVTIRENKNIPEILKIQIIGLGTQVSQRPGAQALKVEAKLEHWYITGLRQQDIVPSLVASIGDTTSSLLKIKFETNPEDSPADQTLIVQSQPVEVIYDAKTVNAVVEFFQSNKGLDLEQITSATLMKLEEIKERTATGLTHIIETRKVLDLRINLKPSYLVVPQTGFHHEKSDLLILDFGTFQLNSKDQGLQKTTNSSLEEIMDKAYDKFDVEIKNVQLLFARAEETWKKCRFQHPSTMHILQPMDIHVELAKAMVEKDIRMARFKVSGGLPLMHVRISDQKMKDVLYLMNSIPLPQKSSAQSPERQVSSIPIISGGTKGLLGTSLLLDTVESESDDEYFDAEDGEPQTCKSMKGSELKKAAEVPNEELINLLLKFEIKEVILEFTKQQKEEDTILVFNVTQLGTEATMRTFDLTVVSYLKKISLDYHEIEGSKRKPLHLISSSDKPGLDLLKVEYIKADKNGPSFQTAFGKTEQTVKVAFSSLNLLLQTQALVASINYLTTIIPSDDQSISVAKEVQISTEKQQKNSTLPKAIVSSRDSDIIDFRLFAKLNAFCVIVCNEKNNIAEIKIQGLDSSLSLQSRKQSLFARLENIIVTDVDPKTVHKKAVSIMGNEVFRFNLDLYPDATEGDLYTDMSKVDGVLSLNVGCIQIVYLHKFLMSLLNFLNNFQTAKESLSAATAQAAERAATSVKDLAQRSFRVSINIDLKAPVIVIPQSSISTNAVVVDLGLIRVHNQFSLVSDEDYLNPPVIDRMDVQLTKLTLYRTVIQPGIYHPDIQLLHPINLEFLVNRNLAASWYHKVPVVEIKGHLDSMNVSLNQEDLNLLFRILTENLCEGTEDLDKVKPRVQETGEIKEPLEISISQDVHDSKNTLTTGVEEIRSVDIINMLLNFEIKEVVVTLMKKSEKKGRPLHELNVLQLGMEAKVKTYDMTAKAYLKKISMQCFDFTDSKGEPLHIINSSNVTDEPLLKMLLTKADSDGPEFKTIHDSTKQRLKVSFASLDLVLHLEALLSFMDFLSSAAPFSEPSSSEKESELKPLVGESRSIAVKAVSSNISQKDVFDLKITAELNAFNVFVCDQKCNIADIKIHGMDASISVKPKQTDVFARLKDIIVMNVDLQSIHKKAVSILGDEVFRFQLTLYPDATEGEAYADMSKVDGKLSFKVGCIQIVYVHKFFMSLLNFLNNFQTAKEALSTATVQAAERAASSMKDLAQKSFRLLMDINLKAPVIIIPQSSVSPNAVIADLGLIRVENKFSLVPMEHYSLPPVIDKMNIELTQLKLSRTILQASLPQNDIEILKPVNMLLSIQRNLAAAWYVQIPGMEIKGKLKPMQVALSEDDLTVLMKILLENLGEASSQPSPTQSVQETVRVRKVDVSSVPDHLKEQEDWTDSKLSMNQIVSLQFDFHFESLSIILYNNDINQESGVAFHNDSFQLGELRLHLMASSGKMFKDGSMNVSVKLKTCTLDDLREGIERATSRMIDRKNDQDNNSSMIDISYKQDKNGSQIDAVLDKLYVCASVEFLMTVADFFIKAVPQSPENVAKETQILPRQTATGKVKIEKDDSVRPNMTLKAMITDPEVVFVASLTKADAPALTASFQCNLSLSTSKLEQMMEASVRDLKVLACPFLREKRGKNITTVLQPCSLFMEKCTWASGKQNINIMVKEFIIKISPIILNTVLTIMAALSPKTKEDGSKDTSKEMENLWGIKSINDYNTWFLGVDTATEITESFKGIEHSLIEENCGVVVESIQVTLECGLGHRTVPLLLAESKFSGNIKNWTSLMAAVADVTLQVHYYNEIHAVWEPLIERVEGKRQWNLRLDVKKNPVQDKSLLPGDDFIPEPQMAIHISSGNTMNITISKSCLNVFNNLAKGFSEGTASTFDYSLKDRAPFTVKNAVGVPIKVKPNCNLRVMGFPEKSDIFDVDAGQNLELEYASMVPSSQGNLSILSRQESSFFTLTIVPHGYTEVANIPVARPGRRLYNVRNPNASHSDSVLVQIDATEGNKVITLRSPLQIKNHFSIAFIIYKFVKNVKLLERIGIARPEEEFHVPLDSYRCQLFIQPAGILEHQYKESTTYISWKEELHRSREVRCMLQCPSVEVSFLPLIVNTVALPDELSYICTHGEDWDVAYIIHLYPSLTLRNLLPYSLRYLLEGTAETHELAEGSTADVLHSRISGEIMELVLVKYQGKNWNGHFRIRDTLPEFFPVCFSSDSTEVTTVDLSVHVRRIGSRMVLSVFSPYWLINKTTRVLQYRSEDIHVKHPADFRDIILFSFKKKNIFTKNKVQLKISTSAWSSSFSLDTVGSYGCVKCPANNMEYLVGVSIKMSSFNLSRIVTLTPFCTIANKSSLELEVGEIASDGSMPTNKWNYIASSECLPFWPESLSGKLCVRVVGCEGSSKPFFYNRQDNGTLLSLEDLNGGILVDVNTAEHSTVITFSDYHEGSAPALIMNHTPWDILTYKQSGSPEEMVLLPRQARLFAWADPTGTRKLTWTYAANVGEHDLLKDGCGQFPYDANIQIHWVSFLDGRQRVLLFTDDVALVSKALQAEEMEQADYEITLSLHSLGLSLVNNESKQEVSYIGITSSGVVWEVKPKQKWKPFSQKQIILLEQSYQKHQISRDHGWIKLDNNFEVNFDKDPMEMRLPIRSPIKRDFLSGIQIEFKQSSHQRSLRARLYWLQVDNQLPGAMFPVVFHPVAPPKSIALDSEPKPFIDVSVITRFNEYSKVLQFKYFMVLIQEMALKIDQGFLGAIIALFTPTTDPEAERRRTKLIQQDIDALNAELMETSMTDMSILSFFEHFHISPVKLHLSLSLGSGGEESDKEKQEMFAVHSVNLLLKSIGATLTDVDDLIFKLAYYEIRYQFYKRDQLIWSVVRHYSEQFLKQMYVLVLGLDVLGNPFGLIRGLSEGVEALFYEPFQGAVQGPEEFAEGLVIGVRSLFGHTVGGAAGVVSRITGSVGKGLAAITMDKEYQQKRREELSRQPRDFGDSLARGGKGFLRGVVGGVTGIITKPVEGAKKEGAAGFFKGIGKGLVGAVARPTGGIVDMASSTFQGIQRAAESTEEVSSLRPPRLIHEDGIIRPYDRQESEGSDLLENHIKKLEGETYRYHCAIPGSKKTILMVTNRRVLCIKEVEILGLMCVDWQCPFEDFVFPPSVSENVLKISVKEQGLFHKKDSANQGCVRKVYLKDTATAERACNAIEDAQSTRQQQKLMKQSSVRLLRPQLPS
Target,log2 fold change (lapatinib),log2 fold change (pictilisib),log2 fold change (crizotinib),log2 fold change [1],log2 fold change (duvelisib),log2 fold change (gandotinib),log2 fold change (tozasertib),log2 fold change (doramapimod),log2 fold change (bafetinib),log2 fold change [2],log2 fold change (nilotinib),log2 fold change [3],log2 fold change (dasatinib),log2 fold change [4],log2 fold change [5],log2 fold change (quisinostat),log2 fold change (tipifarnib),log2 fold change [6],log2 fold change [7],log2 fold change [8]
VPS4A (UniProt Q9UN37),0.003,-0.034,-0.034,-0.042,-0.012,-0.066,0.007,0.038,0.004,0.056,-0.011,0.008,-0.075,0.002,0.056,-0.027,0.023,0.019,0.004,-0.011
UQCRC2 (UniProt P22695),-0.04,-0.008,0.019,-0.011,0.001,-0.004,-0.025,-0.027,-0.05,-0.007,0.034,-0.028,0,0.004,-0.043,0.007,-0.011,0.02,-0.008,0.011
YLPM1 (UniProt P49750),0.031,-0.019,0.064,0.147,0.009,-0.067,0.017,-0.042,-0.09,-0.054,-0.023,-0.192,0.018,-0.384 (active),0.021,-0.015,-0.011,0.033,0.041,-0.013
VPS13C (UniProt Q709C8),-0.008,0.023,0.003,-0.065,0.021,-0.055,0.052,-0.006,-0.054,0.213,0.138,0.043,-0.011,-0.069,-0.039,-0.034,-0.177,-0.009,-0.028,-0.05
ZNF598 isoform 3 (UniProt Q86UK7),0.027,0.005,0.006,-0.01,-0.01,0.023,0.048,0.024,-0.012,0.015,-0.004,-0.022,-0.063,0.031,0.032,-0.023,-0.019,0.01,0.011,0.029
WAC (UniProt Q9BTA9),0.005,-0.04,0.018,0,-0.005,-0.014,0.004,-0.031,-0.057,0.043,-0.012,-0.001,-0.038,-0.019,0.002,-0.029,0,0.019,-0.01,0.004
XPO5 (UniProt Q9HAV4),-0.042,0,-0.085,-0.041,-0.017,-0.14,0.013,-0.008,-0.006,0.049,-0.025,-0.016,-0.068,0.013,0.005,-0.092,-0.015,0.029,0.023,-0.024
ZFYVE19 (UniProt Q96K21),0.042,0.017,0.007,-0.125,-0.005,0.085,0.046,-0.029,0,0.149,0.014,-0.001,0.007,0.053,-0.041,-0.01,0.006,-0.003,0.014,0.003
USP8 (UniProt P40818),-0.011,-0.048,-0.009,0.002,-0.023,-0.077,-0.013,0.001,-0.026,0.017,-0.014,-0.007,0.005,0.042,0.024,-0.015,-0.01,0.016,-0.016,0.026
ZHX1 (UniProt Q9UKY1),0.014,0.003,0.018,-0.57 (active),0.038,0.475 (active),-0.09,-0.013,-0.08,0.431 (active),0.011,-0.012,0,0.06,-0.096,-0.035,0.007,0.039,-0.047,-0.011
VANGL1 (UniProt Q8TAA9),0.047,-0.071,0.031,0.07,0.099,0.004,0.016,-0.043,0.016,0.084,-0.086,-0.067,-0.019,0.079,-0.036,0.014,0.042,0.009,0.121,0.034
VTN (UniProt P04004),-0.057,0.026,0.019,-0.384 (active),0.018,0.164,-0.006,-0.023,-0.054,0.148,0.04,0.064,0.019,-0.102,0,0.022,-0.092,0.006,-0.063,-0.03
ZDHHC18 (UniProt Q9NUE0),0.029,0.078,-0.023,-0.017,0.013,-0.149,-0.061,0.054,-0.068,-0.11,0.067,-0.329,0.176,-0.047,-0.158,-0.008,0.177,0.008,0.059,0.067
YME1L1 (UniProt Q96TA2),-0.025,-0.034,-0.073,0.01,-0.017,-0.112,0.048,-0.023,-0.024,0.055,0.011,-0.06,0,0.026,-0.044,-0.045,-0.019,0.016,0.06,-0.059
ZC2HC1A (UniProt Q96GY0),0.004,0.056,-0.009,-0.082,0,0.053,0.007,-0.021,0.052,0.103,0,0.005,-0.085,0.002,0.1,-0.082,-0.02,-0.014,0.04,-0.092
WDR91 (UniProt A4D1P6),-0.003,-0.012,-0.009,-0.001,0.002,0.048,0,0.038,-0.05,0.052,-0.051,-0.025,-0.039,-0.01,0.056,0.005,0.014,-0.009,-0.004,0.011
